Screening data deposited in PubChem by National Center for Advancing Translational Sciences (NCATS).
This is a sample that favours compounds with a hit; in the whole collection about 19% have one here.
TGFb SMAD3 inh – inhibitors of TGF-b signaling | HepG2 CAGA-GFP TGF-b/SMAD3 reporter, GFP fluorescence, 18 h; TGF-beta stimulated, 500 pg/mL final | Potency, µM (series often up to 46.1 µM), for the others: top-dose activity, negative = inhibition, usual class: inhibitors | 410,000 tested, 1.2% active; further: potency means the concentration at half of the fitted maximal effect; on the % scale 0 is the no-effect control and ±100 the full control effect; nearly all actives have a fitted effect of over 65% in size
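HEPG2 CAGA-GFP, 1000 cells/well; 2 h settle, 37 C; cpd via pin tool; TGF-b 500 pg/mL final; 18 h, 37 C; GFP imaging ex488/em500-530; %Activity normalised to -TGF-b and +DMSO controls; CRC fit, curve class.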
ASM inhibitor – human S-ASM enzyme inhibition. placental ASM, HMU-PC fluorogenic substrate, 60 min. P17405. AID 504937. Potency, µM (top dose mostly 57.5 µM), without a hit: at the highest dose activity change, negative = inhibition, most hits filed as inhibitors. 340,000 tested, 0.006% active; further: potency means the concentration at half of the fitted maximal effect
Target sequence (P17405 47-631 limits assumed): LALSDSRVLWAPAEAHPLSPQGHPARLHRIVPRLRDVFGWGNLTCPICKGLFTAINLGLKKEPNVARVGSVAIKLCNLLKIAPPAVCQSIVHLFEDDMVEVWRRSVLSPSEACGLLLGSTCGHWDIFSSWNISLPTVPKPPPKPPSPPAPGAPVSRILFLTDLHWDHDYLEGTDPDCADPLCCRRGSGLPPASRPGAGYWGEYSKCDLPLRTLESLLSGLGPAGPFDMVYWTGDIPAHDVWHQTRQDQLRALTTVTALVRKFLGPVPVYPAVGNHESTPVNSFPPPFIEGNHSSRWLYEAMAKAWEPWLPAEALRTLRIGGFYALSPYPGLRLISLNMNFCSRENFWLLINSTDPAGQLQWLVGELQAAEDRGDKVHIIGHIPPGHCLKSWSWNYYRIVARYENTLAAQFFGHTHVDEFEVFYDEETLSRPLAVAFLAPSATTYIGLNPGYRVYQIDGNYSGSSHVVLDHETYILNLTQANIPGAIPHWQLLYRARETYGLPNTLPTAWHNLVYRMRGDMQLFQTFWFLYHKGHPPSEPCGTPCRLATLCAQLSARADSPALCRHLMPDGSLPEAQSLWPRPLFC
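Fluorogenic HMU-PC substrate (9 uM final) is turned over by placental ASM in 60 min at 37 C after a 10 min compound preincubation. Reaction ended by alkaline stop (pH 10), with fluorescence read at 386/447 nm.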
TDP1 cell CPT – DT40-hTDP1 cell growth loss with CPT; chicken DT40 Tdp1-/-;hTDP1 cells + 20 nM CPT, ATP luminescence, 48 h; Potency, µM (titrated, usually from 46.2 µM), for the others: top-dose activity change, negative = growth inhibition, usual class: inhibitors; 420,000 tested, 12% active; further: potency means the concentration at half of the fitted maximal effect; on the % scale 0 is the no-effect control and ±100 the full control effect; nearly all actives have a fitted effect of over 55% in size
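Cell growth measured by CellTiter-Glo luminescence after a minimum 48 h, 37 C compound exposure with 20 nM CPT in Tdp1-knockout DT40 cells stably expressing hTDP1, seeded 400/well; qHTS titration format.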
HepG2 viability – kills HepG2 cells in TGF-b inhibitor counter-screen. HepG2 CAGA-GFP viability, ATP luminescence, 18 h. Potency, µM (top dose mostly 46.1 µM), without a hit: top-dose activity change, negative = cytotoxicity, most hits filed as cytotoxic. 410,000 tested, 0.76% active. AID 588856; further: potency means the concentration at half of the fitted maximal effect
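CellTiter-Glo luminescence gave cytotoxicity after 18 hours at 37 degrees C. The cells were HepG2 CAGA-GFP in 1% FBS DMEM, stimulated with 500 pg/mL TGF-beta after compound addition. %Activity was normalised to no-cell wells (complete cell-killing) and DMSO (no toxicity), and curves were fitted and classified.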
IL1B secr inh – inhibitors of inflammasome signaling (IL-1 beta secretion); THP-1 LPS/ATP IL-1B secretion, AlphaLISA, 16 h; active compounds read low; 360,000 tested, 4.7% active; activity change, % at 57.5 µM; in the data active means activity change below about -50%; inconclusive means mostly about -30% to -49%; further: on the % scale 0 is the no-effect control and ±100 the full control effect
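Secreted IL-1B measured by AlphaLISA bead assay after 16 h compound exposure of THP-1 cells; compounds (final up to 57.5 uM) added 1 h before LPS (250 ng/mL) and ATP (1.25 mM) stimulation; lower signal means less secretion.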
DT40 TDP1 no CPT – qHTS for Inhibitors of human tyrosyl-DNA phosphodiesterase 1 (TDP1): qHTS in cells in absence of CPT; DT40 Tdp1-/- hTDP1 cells, no CPT, ATP luminescence, 48 h; AID 686978, 2013; 420,000 tested, 15% active; Potency, µM (doses to about 46.2 µM), inactives show at the highest dose activity change, negative = growth inhibition, usual class: inhibitors; further: potency means the concentration at half of the fitted maximal effect; on the % scale 0 is the no-effect control and ±100 the full control effect; nearly all actives have a fitted effect of over 55% in size
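Compound effects on proliferation are scored in DT40 Tdp1-/-;hTDP1 cells in the absence of CPT. ATP levels (CellTiter-Glo luminescence) are recorded after a ≥48 hr, 37 °C incubation.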
The depositor's hits bear a star. Unless noted, the call rests on the fitted dose curve; in most records, active means well fitted curve in the direction sought with a large enough effect; inconclusive means small, poorly fitted or top-dose-only effect, or another doubt; inactive means no such curve, though single readings can be large; an effect the other way counts as inactive or inconclusive.

How did Cc1cccc(NC(=O)NC2CCCc3ccccc32)c1 (stereo not given) do in these assays?
TGFb SMAD3 inh: 4%; ASM inhibitor: -1%; TDP1 cell CPT: -28%; HepG2 viability: 1%; IL1B secr inh: 10; DT40 TDP1 no CPT: -15%

What do the screens show for `COC(=O)[C@@]12CCCN1[C@H](c1ccc(-c3ccc(F)cc3)cc1)[C@H]1C(=O)N(C)C(=O)[C@H]12`?
TGFb SMAD3 inh: -1%; ASM inhibitor: 6%; TDP1 cell CPT: inconclusive; HepG2 viability: -7%; IL1B secr inh: 6; DT40 TDP1 no CPT: inconclusive

Results for O=C(CN1CCN(S(=O)(=O)c2ccccc2F)CC1)Nc1ccccc1C(=O)c1ccccc1 ?
TGFb SMAD3 inh: inconclusive; ASM inhibitor: 0%; TDP1 cell CPT: inconclusive; HepG2 viability: -17%; IL1B secr inh: -17; DT40 TDP1 no CPT: 29µM*

What do the screens show for `CS(=O)(=O)N(CC(=O)O)c1ccc(C23CC4CC(CC(C4)C2)C3)cc1`?
TGFb SMAD3 inh: -28%; ASM inhibitor: 9%; TDP1 cell CPT: 4%; HepG2 viability: -19%; IL1B secr inh: 5; DT40 TDP1 no CPT: 27%

Results for COc1ccc2nc(N(Cc3cccnc3)C(=O)c3ccc(Cl)cc3)sc2c1 ?
TGFb SMAD3 inh: 0%; TDP1 cell CPT: -1%; HepG2 viability: 0%; DT40 TDP1 no CPT: -21%

Results for Cc1nc(SC(C)C(=O)NC2CCCCC2C)c2c(C)c(C)sc2n1 (stereo not given) ?
TGFb SMAD3 inh: 6%; ASM inhibitor: -3%; TDP1 cell CPT: -28%; HepG2 viability: 11%; IL1B secr inh: 22; DT40 TDP1 no CPT: -22%

Results for COc1ccccc1NC(=O)c1nnn(CC(=O)Nc2cccc(SC)c2)c1N ?
TGFb SMAD3 inh: -13%; ASM inhibitor: -4%; TDP1 cell CPT: 1%; HepG2 viability: -12%; IL1B secr inh: 10; DT40 TDP1 no CPT: 0%

Results for COc1ccc(CNC(=O)COC(=O)c2c(NC(C)=O)sc(C)c2C)cc1 ?
TGFb SMAD3 inh: 4%; ASM inhibitor: -1%; TDP1 cell CPT: inconclusive; HepG2 viability: 5%; IL1B secr inh: 0; DT40 TDP1 no CPT: -20%

Results for COc1cc2ncc3c(-c4ccccc4)nn(-c4ccc(C)cc4)c3c2cc1OC ?
TGFb SMAD3 inh: inconclusive; TDP1 cell CPT: 16µM*; HepG2 viability: -34%; DT40 TDP1 no CPT: 16µM*

What do the screens show for `O=C(CNC(=O)c1ccccc1F)NCCN1C(=O)S/C(=C\c2ccccc2Cl)C1=O`?
TGFb SMAD3 inh: inconclusive; ASM inhibitor: -2%; TDP1 cell CPT: -26%; HepG2 viability: -32%; IL1B secr inh: 6; DT40 TDP1 no CPT: inconclusive

How did CC1CC2CCCC(O)=C2C(=O)O1 (stereo not given) do in these assays?
TGFb SMAD3 inh: 1%; ASM inhibitor: 1%; TDP1 cell CPT: -1%; HepG2 viability: -12%; IL1B secr inh: -8; DT40 TDP1 no CPT: -2%

Results for Cc1nc(Cl)sc1C(=O)Nc1cccc(Cl)c1 ?
TGFb SMAD3 inh: 8%; ASM inhibitor: -5%; TDP1 cell CPT: -20%; HepG2 viability: 14%; IL1B secr inh: -56*; DT40 TDP1 no CPT: -1%

Results for Cc1ccccc1CC(=O)Nc1ccc2c(c1)c(=O)n(C)n2-c1cccs1 ?
TGFb SMAD3 inh: 10%; TDP1 cell CPT: inconclusive; HepG2 viability: -15%; IL1B secr inh: 0; DT40 TDP1 no CPT: 3.3µM*

How did Cc1ccccc1C(=O)O[C@H]1[C@H](Cc2ccccc2)NS(=O)(=O)[C@H]2CC3C=C[C@]12O3 do in these assays?
TGFb SMAD3 inh: -28%; ASM inhibitor: -10%; TDP1 cell CPT: inconclusive; HepG2 viability: -17%; IL1B secr inh: 2; DT40 TDP1 no CPT: 20µM*

How did CCOCCCN(C(=O)c1snc(C(N)=O)c1N)C(C(=O)NC1CCCC1)c1ccc(O)c(OC)c1 (stereo not given) do in these assays?
TGFb SMAD3 inh: -1%; ASM inhibitor: 12%; TDP1 cell CPT: 2%; HepG2 viability: -9%; IL1B secr inh: 2; DT40 TDP1 no CPT: -3%

Results for Cn1cccc1-c1cc(C(=O)N/N=C/c2cccc(O)c2)[nH]n1 ?
TGFb SMAD3 inh: -6%; ASM inhibitor: -1%; TDP1 cell CPT: inconclusive; HepG2 viability: -23%; IL1B secr inh: -70*; DT40 TDP1 no CPT: inconclusive

Results for CCOC(=O)C1CCCN(C(=O)COc2ccc(S(=O)(=O)N3CCOCC3)cc2)C1 (stereo not given) ?
TGFb SMAD3 inh: -8%; ASM inhibitor: 3%; TDP1 cell CPT: -8%; HepG2 viability: -18%; IL1B secr inh: -75*; DT40 TDP1 no CPT: 1%

Results for Cc1c(C(=O)NC2CCS(=O)(=O)C2)oc2ccccc12 (stereo not given) ?
TGFb SMAD3 inh: -26%; ASM inhibitor: 1%; TDP1 cell CPT: -1%; HepG2 viability: 14%; IL1B secr inh: 12; DT40 TDP1 no CPT: 0%

Results for Cc1ccc(S(=O)(=O)Cc2ccc(C(=O)N3CCN(c4cc(C)ccc4C)CC3)o2)cc1 ?
TGFb SMAD3 inh: -19%; ASM inhibitor: -2%; TDP1 cell CPT: 15µM*; HepG2 viability: 3%; IL1B secr inh: 18; DT40 TDP1 no CPT: 12µM*

How did CCOC(=O)CN1C(=O)C(=O)N(Cc2c(F)cccc2Cl)C1=O do in these assays?
TGFb SMAD3 inh: -22%; ASM inhibitor: -1%; TDP1 cell CPT: 3%; HepG2 viability: -4%; IL1B secr inh: 0; DT40 TDP1 no CPT: 3%

How did O=C(c1cc2nc(-c3ccco3)cc(C(F)(F)F)n2n1)N1CCN(c2ccccc2)CC1 do in these assays?
TGFb SMAD3 inh: 4%; ASM inhibitor: 0%; TDP1 cell CPT: inconclusive; HepG2 viability: -18%; IL1B secr inh: -10; DT40 TDP1 no CPT: inconclusive

How did CC(/C=C/c1ccco1)=N/NC(=O)c1ccccc1Cl do in these assays?
TGFb SMAD3 inh: -19%; ASM inhibitor: 1%; TDP1 cell CPT: 23µM*; HepG2 viability: 4%; IL1B secr inh: -22; DT40 TDP1 no CPT: 16µM*

How did CC(=O)N1CCOc2cc(S(=O)(=O)NCc3ccc(C)cc3)c(C)cc21 do in these assays?
TGFb SMAD3 inh: -3%; TDP1 cell CPT: -10%; HepG2 viability: -5%; DT40 TDP1 no CPT: -14%

How did O=C(Nc1ccc(F)cc1)c1c(Cl)nc2ccccn12 do in these assays?
TGFb SMAD3 inh: -6%; ASM inhibitor: -3%; TDP1 cell CPT: 4%; HepG2 viability: -13%; IL1B secr inh: 21; DT40 TDP1 no CPT: inconclusive

What do the screens show for `CCC(CO)Oc1cc(NC(=O)c2ccc(C)cc2)c2ncn(C(C)C)c2c1` (stereo not given)?
TGFb SMAD3 inh: -2%; ASM inhibitor: -2%; TDP1 cell CPT: 23µM*; HepG2 viability: -4%; IL1B secr inh: inconclusive; DT40 TDP1 no CPT: inconclusive

What do the screens show for `C#CC[N+](C)(C)CCCCCCCCC`?
TGFb SMAD3 inh: -29%; ASM inhibitor: 4%; TDP1 cell CPT: 2.3µM*; HepG2 viability: -48%; IL1B secr inh: -68*; DT40 TDP1 no CPT: 2.3µM*

What do the screens show for `Cc1ccc(S(=O)(=O)c2nc(S(C)(=O)=O)sc2N2CCOCC2)cc1`?
TGFb SMAD3 inh: 3%; ASM inhibitor: 0%; TDP1 cell CPT: -20%; HepG2 viability: 0%; IL1B secr inh: -59*; DT40 TDP1 no CPT: 10%

How did N#Cc1nc(N2CCCCC2)nc(N(c2ccccc2)c2ccccc2)n1 do in these assays?
TGFb SMAD3 inh: 4%; TDP1 cell CPT: 11µM*; HepG2 viability: -1%; DT40 TDP1 no CPT: 13µM*
